Screening results: PubChem BioAssay, National Center for Advancing Translational Sciences (NCATS)
In the library only some 2.8% were active in any assay of this set; here they are far more common.
Pol beta inh-1: DNA polymerase beta (human) inhibition. Pol beta primer extension/strand displacement, fluorescence kinetic. 340,000 tested, 1.3% active. Potency, µM (highest dose often 114 µM), for inactives: top-dose activity change, negative = inhibition, most hits filed as inhibitors; note: potency is the fitted concentration of half-maximal effect; % is set by controls: 0 for no effect and ±100 for the full control effect
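Pol beta (10 nM) and compounds were preincubated 15 min at room temperature, then 50 nM substrate (final) started primer extension/strand displacement. Reads were taken at 0 and 10 min; concentration-response data were fitted to a four-parameter Hill equation.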
Pol eta inh: blocks human DNA polymerase eta activity; Q9Y253; recombinant Pol eta, fluorescent DNA replication assay; Potency, µM (series often up to 114 µM), for inactives: at the highest dose activity change, negative = inhibition, hits mostly inhibitors; 390,000 tested, 1.2% active; note: potency is the fitted concentration of half-maximal effect; % is set by controls: 0 for no effect and ±100 for the full control effect
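Pol eta (10 nM) was preincubated with compounds for 15 min at room temperature, after which fluorescent replication substrate (50 nM final) was added to start the reaction. Fluorescence was read kinetically at 0 and 10 min.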
PI5P4Ka inh: inhibitors of human PI5P4K alpha | P48426 | PI5P4Kalpha enzyme, ADP-Glo luminescence, 60 min; stronger effect = lower value | max response, % | 330,000 tested, 1.2% active; active = max response of -50% or lower; inconclusive = between -30% and -50%; inactive = -30% or higher; note: value at the top dose of about 77 µM; % is set by controls: 0 for no effect and ±100 for the full control effect
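Quantitative HTS of the MLSMR library against PI5P4Kalpha with substrate. ATP added last at 5 microM final; room temperature, 60 minutes. Remaining ATP depleted, ADP converted and read as luminescence.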
POLI inh: blocks human DNA polymerase iota activity; Q9UNA4; Pol iota fluorescent replication assay, 10 min; Potency, µM (series often up to 115 µM), for inactives: at the highest dose activity, negative = inhibition, hits mostly inhibitors; 390,000 tested, 1% active; AID 588590; note: potency is the fitted concentration of half-maximal effect
Target sequence (Q9UNA4 whole entry, looked up): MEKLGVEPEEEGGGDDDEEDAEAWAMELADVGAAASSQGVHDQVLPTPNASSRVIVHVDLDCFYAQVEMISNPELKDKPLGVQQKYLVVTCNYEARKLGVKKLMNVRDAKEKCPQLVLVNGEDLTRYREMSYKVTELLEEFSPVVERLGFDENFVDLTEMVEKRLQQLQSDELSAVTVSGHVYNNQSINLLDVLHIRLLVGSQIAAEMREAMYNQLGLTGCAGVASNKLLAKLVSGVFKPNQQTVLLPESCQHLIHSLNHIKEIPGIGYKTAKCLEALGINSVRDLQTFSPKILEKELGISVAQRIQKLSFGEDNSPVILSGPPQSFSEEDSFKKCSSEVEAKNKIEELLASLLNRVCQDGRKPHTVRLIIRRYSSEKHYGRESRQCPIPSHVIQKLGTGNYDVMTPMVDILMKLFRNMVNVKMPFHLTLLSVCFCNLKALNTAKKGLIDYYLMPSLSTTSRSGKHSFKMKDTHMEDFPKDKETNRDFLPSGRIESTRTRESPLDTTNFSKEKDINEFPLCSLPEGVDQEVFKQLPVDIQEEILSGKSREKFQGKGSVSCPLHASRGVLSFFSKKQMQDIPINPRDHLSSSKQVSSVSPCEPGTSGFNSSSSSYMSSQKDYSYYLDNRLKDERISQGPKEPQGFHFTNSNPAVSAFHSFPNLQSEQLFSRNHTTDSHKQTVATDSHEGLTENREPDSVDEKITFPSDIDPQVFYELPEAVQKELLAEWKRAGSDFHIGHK
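Pol iota at 10 nM preincubated 15 min with compounds at room temperature; reaction started with fluorescent substrate, 50 nM final. Fluorescence read kinetically at 0 and 10 min; buffer-only wells as negative control.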
WRN inhibitor: inhibitors of human WRN helicase. Q14191. WRN helicase unwinding, fluorescent forked duplex, kinetic. Potency, µM (series often up to 114 µM), for the others: at the top dose activity change, negative = inhibition, hits mostly inhibitors. 360,000 tested, 0.46% active. AID 651768; note: potency is the fitted concentration of half-maximal effect; % is set by controls: 0 for no effect and ±100 for the full control effect; nearly all actives have a fitted effect of over 55% in size
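Kinetic red-fluorescence monitoring (525/598 nm) tracks WRN helicase activity after 100 nM fluorophore-quencher forked duplex and 2 mM ATP are added to 20 nM enzyme pretreated 15 min at room temperature with compound.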
POLK inh: blocks human DNA polymerase kappa activity | Q9UBT6 | purified Pol kappa, fluorescent DNA synthesis assay, 10 min | Potency, µM (highest dose often 107 µM), for inactives: top-dose activity, negative = inhibition, hits mostly inhibitors | 400,000 tested, 0.53% active; note: potency is the fitted concentration of half-maximal effect; % is set by controls: 0 for no effect and ±100 for the full control effect
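First, compounds were pin-transferred onto 10 nM Pol kappa. After 15 min at room temperature, substrate was added to 50 nM final. Fluorescence was then measured kinetically at 0 and 10 min.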
Pol beta inh-2: Human Pol beta inhibitor hit validation; shares compounds with Pol beta inh-1; Pol beta primer extension/strand displacement, fluorescence kinetic; Potency, µM, most hits filed as inhibitors; 250 tested, 87% active; AID 540280; calls by dose curve; note: potency is the fitted concentration of half-maximal effect
Klenow inh: inhibits Klenow fragment polymerase in counter-screen; shares compounds with Pol beta inh-1; Klenow exo- polymerase counter-screen, fluorescent DNA substrate; activity change, negative = inhibition, % at 57.1 µM; 250 tested, under 10 active; AID 540300
HIV RT counter: counter-screen for DNA polymerase beta inhibitors: HIV-1 RT inhibition; shares compounds with Pol beta inh-1; HIV-1 RT polymerase activity, counter-screen; activity % (negative = inhibition, positive = activation), % at 57.1 µM; 250 tested, under 10 active
POLB inh gel: validation of human DNA polymerase beta inhibitors; shares compounds with Pol beta inh-1; radiolabeled primer extension gel assay, phosphorimager; inhibition, % at 10 µM; 110 tested, 91% active;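 active = inhibition at 10 µM of 30% or more; inconclusive = no clear call, values can overlap the other calls; inactive = inhibition at 10 µM under 30%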
Starred values were filed as active, the others as inactive; ? = inconclusive; / = not tested or not shown; [ ] = dose if it differs, or a comment. Unless noted, calls come from the whole dose curve; as a rule, active = well fitted curve in the direction sought with a large enough effect; inconclusive = small, poorly fitted or top-dose-only effect, or another doubt; inactive = no such curve, though single readings can be large; an effect the other way counts as inactive or inconclusive.

SMILES | Pol beta inh-1 | Pol eta inh | PI5P4Ka inh | POLI inh | WRN inhibitor | POLK inh | Pol beta inh-2 | Klenow inh | HIV RT counter | POLB inh gel
N#C/C(=C\c1ccc(OC(=O)c2ccc(Br)s2)cc1)c1nc2ccccc2[nH]1 | 2µM* | 5.62µM* | -1.7 | 43.8% | -23.2%[57.1 µM] | -23.2% | 8.91* | -8.1 | 13.2 | /
Cc1[nH]n(-c2ccccc2)c(=O)c1C(C[N+](=O)[O-])c1ccccc1Cl (stereo not drawn) | -27.5% | -9.9% | 3.0 | -10.5% | -26.5% | -9.2% | / | / | / | /
O=C1C=C(Nc2ccc(F)cc2)c2ccccc2C1=O | / | ? | -8.7 | 1.1% | -8.4% | -16.4% | / | / | / | /
Cc1cccc(C(=O)Oc2ccc(/C=N/NC(=O)c3ccncc3)cc2)c1 | 1.9% | -2.9% | 2.5 | 152.8% | 3.0% | 0.0% | / | / | / | /
CCOC(=O)Cn1c(=N)n(Cc2ccc(C(C)(C)C)cc2)c2ccccc21 | 13.0% | -3.7% | / | 4.6% | / | -2.5% | / | / | / | /
Cc1cccc(Nc2nn3c(=O)c4ccccc4nc3s2)c1 | 10µM* | ? | -2.4 | ? | -24.2% | ? | 3.98* | -7.5 | 27.0 | /
CC1CCN(S(=O)(=O)c2ccc(NC(=O)Cn3nnc(-c4ccccc4F)n3)cc2)CC1 | 15.8µM* | ? | / | 50.1µM* | -25.9% | ? | 35.5* | -22.3 | 27.0 | /
N#Cc1c(=O)c2nc(NCCCO)ncc2n2c(=O)c3ccccc3[nH]c12 | 11.2µM* | 39.8µM* | -65.2* | 22.4µM* | ? | -29.7% | ? | -37.8 | -1.0 | 40.0*
Cc1nn(-c2cccc(Cl)c2)c2nc(-c3ccco3)cc(C(=O)O)c12 | 14.1µM* | 17.8µM* | -0.5 | ? | ? | -20.2% | ? | -15.9 | -10.2 | /
O=C(Cc1cccs1)N1CCN(c2ccc([N+](=O)[O-])cc2)CC1 | 20µM* | 79.4µM* | ? | ? | -14.0% | ? | ? | -35.2 | 60.0 | 65.3*
CCN(CC)S(=O)(=O)c1ccc(N2CCOCC2)c(NC(=O)c2c3c(nc4ccccc24)CCC3)c1 | 8.91µM* | 35.5µM* | -59.4* | 31.6µM* | -25.6% | ? | 25.1* | -22.4 | 19.4 | 87.5*
COc1cccc(OCc2cc(C3Nc4ccccc4C(=O)N3Cc3ccco3)ccc2OC)c1 (stereo not drawn) | 5.8% | -22.2% | 8.2 | 24.4% | -23.7% | -9.7% | / | / | / | /
CCCS(=O)(=O)c1ncc(Cl)c(C(=O)N2CCN(c3ccc(OC)cc3)CC2)n1 | -1.3% | -5.7% | / | -12.0% | / | -4.4%[60.1 µM] | / | / | / | /
COc1cc(OC)c(OC)cc1/C=C1\Oc2cc(OS(C)(=O)=O)ccc2C1=O | 11.2µM* | 50.1µM* | ? | 20µM* | ? | ? | 35.5* | -30.1 | 16.8 | 96.3*
O=[N+]([O-])c1cc(CN2CCOCC2)c2cccnc2c1O | 2.51µM* | 8.91µM* | -72.9* | ? | -22.8% | ? | 4.47* | 11.0 | 19.6 | /
CCOC(=O)CSC1=C(C#N)C(c2ccc(C)s2)CC(=O)N1 (stereo not drawn) | 5.7% | 6.2% | / | 20.4% | -3.6%[57.1 µM] | -8.3% | / | / | / | /
O=C(O)CCc1ccc(-c2ccc(Br)cc2)n1-c1ccc(O)cc1 | 2.0% | -6.8% | -7.1 | ? | -7.5% | -2.4% | / | / | / | /
Cc1cc(C)nc(SCC(=O)c2ccc(O)c(O)c2)n1 | 4.47µM* | 15.8µM* | ? | ? | -31.0% | ? | 31.6* | -32.1 | 20.5 | 42.0*
Cc1ccc(C)n1NC(=O)c1ccco1 | ? | 3.5% | 4.2 | ? | -9.6%[57.1 µM] | -19.7% | / | / | / | /
COc1ccc(Cl)cc1NC(=O)Cn1c(=O)n(-c2ccc(C)cc2)c(=O)c2ccc(C(=O)NCc3ccccc3Cl)cc21 | 1.2% | -0.2% | / | 19.2% | / | -18.0% | / | / | / | /
